According to PubChem BioAssay (NCATS):
Records with an inconclusive call do not appear. Entries that show only a call come without a potency. A number with no mark means an inactive call. Calls of active or inactive are those of the source. Calls follow the shape of the dose curve; as a rule, active = well fitted curve in the direction sought with a large enough effect; inconclusive = small, poorly fitted or top-dose-only effect, or another doubt; inactive = no such curve, though single readings can be large; an effect the other way counts as inactive or inconclusive.

Key:
[1] = qHTS of pediatric cancer cell lines to identify multiple opportunities for drug repurposing: Primary screen for SJ-GBM2 cells (AID 1347091); also: potency is read from the fitted curve at half-maximal effect
Method in brief: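 Viability measured as metabolically active cells via CellTiter-Glo luminescence following 48 hours of compound exposure, 11-point dilutions in confirmatory testing. 500-1,000 cells/well plated 5 hours before dosing; controls were DMSO and 2.3 µM bortezomib.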

[2] = qHTS of pediatric cancer cell lines to identify multiple opportunities for drug repurposing: Primary screen for A673 cells (AID 1347092); also: nearly all actives have a fitted effect of over 45% in size; also: potency is read from the fitted curve at half-maximal effect
Method in brief: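 Cell viability of A673 measured by CellTiter-Glo ATP luminescence after 48 hours compound exposure. Dilution series spanned 0.78 nM to 46 µM (MIPE, 11-point) or 0.59 nM to 46 µM (NPC, 8-point); bortezomib 2.3 uM positive control.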

[3] = qHTS of pediatric cancer cell lines to identify multiple opportunities for drug repurposing: Primary screen for SK-N-MC cells (AID 1347093); also: potency is read from the fitted curve at half-maximal effect
Method in brief: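 Metabolically active cells were quantified by ATP-dependent luminescence (CellTiter-Glo, 15 min at room temperature) following 48 h treatment. Cells had been plated at 500-1,000 per well and settled for 5 h beforehand.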

[4] = qHTS of pediatric cancer cell lines to identify multiple opportunities for drug repurposing: Primary screen for BT-37 cells (AID 1347094); also: potency is read from the fitted curve at half-maximal effect
Method in brief: (§1)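 Plated cells (500-1,000 per well, growth media) were allowed to settle for 5 hours, treated with compound dilutions for 48 hours, then lysed with CellTiter-Glo for 15 min at room temperature before luminescence reading.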

[5] = qHTS of pediatric cancer cell lines to identify multiple opportunities for drug repurposing: Primary screen for NB-EBc1 cells (AID 1347095); also: potency is read from the fitted curve at half-maximal effect
Method in brief: as §1

[6] = qHTS of pediatric cancer cell lines to identify multiple opportunities for drug repurposing: Primary screen for Saos-2 cells (AID 1347097); also: nearly all actives have a fitted effect of over 40% in size
Method in brief: as §1

[7] = qHTS of pediatric cancer cell lines to identify multiple opportunities for drug repurposing: Primary screen for SK-N-SH cells (AID 1347098); also: nearly all actives have a fitted effect of over 65% in size; also: potency is read from the fitted curve at half-maximal effect
Method in brief: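 Cells (500-1,000/well) rested 5 h, then received compounds for 48 h; metabolically active cells were measured by CellTiter-Glo luminescence. Final concentrations spanned up to 46 µM (MIPE, 11-point) or 0.59 nM-46 µM (NPC, 8-point) in primary screens, 11-point in follow-ups.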

[8] = qHTS of pediatric cancer cell lines to identify multiple opportunities for drug repurposing: Primary screen for NB1643 cells (AID 1347099); also: nearly all actives have a fitted effect of over 50% in size; also: potency is read from the fitted curve at half-maximal effect
Method in brief: as §1

[9] = qHTS of pediatric cancer cell lines to identify multiple opportunities for drug repurposing: Primary screen for LAN-5 cells (AID 1347100); also: potency is read from the fitted curve at half-maximal effect
Method in brief: (§2)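 Viability after 48 h compound treatment at 37C, 500-1,000 cells/well, read as ATP luminescence with CellTiter-Glo. Primary screens used 11-point (MIPE, 0.78 nM-46 µM) or 8-point (NPC, 0.59 nM-46 µM) final concentrations; follow-up screens used 11-point dilutions.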

[10] = qHTS of pediatric cancer cell lines to identify multiple opportunities for drug repurposing: Primary screen for U-2 OS cells (AID 1347096); also: nearly all actives have a fitted effect of over 50% in size
Method in brief: as §2

Compound	Potency [1]	Potency [2]	Potency [3]	Potency [4]	Potency [5]	Potency [6]	Potency [7]	Potency [8]	Potency [9]	Potency [10]
CO[C@@]1(NC(=O)Cc2cccs2)C(=O)N2C(C(=O)O)=C(COC(N)=O)CS[C@@H]21	inactive	inactive	inactive	inactive	inactive	inactive	inactive	inactive	inactive	
CC(N)C(=O)OC(C)(C)Cc1ccc(Cl)cc1 (configuration not stated)	inactive	inactive	inactive	inactive	inactive		inactive	inactive	inactive	
CCCCC1C(=O)N(c2ccccc2)N(c2ccc(O)cc2)C1=O (configuration not stated)	10.6 µM (active)	10.6 µM (active)	2.66 µM (active)		2.99 µM (active)			6.68 µM (active)	5.96 µM (active)	
CC1(C)S[C@@H]2[C@H](NC(=O)[C@H](N)c3ccccc3)C(=O)N2[C@H]1C(=O)O	inactive	inactive	inactive	inactive	inactive	inactive	inactive	inactive	inactive	inactive
CCCCCCCC/C=C/C(=O)O	inactive		42.2 µM (active)	inactive	inactive	inactive			inactive	
C=CCCCCCCCCC(=O)O	inactive	inactive	inactive	inactive	inactive	inactive	inactive	inactive	inactive	
Nc1ccc(O)c(C(=O)O)c1	inactive	inactive	inactive	inactive	inactive		inactive	inactive	inactive	inactive
NCCO	inactive	inactive	inactive	inactive	inactive				inactive	inactive
c1ccc2sc(SSc3nc4ccccc4s3)nc2c1	inactive		inactive	inactive	inactive	inactive	inactive	inactive	inactive	inactive
N=C1N=C(N)c2cc3ccccc3cc21	24.3 µM (active)	19.3 µM (active)	6.86 µM (active)	15.9 µM (active)			25 µM (active)	19.3 µM (active)	24.3 µM (active)	
C/C(=N\O)c1ccc(OCC(=O)N2CCCCC2)cc1	inactive	inactive	inactive	inactive	inactive	inactive	inactive	inactive	inactive	inactive
C[N+]1(C)[C@@H]2CC(OC(=O)[C@H](CO)c3ccccc3)C[C@H]1[C@@H]1O[C@@H]12 (some centres not stated)	inactive	inactive	inactive	inactive	inactive		inactive	inactive	inactive	
O=C(O)Cc1ccc2c(c1)C(=O)c1ccccc1CO2	inactive	inactive	inactive	inactive	inactive	inactive	inactive	inactive	inactive	inactive
COC(=O)c1nc(Cl)c(Cl)nc1N	5.31 µM (active)	2.11 µM (active)	0.668 µM (active)	13.8 µM (active)	1.33 µM (active)		3.44 µM (active)		3.35 µM (active)	
CC(=O)SCC(CC(=O)c1ccc(C)cc1)C(=O)O (configuration not stated)	inactive	inactive	inactive	inactive	inactive		inactive	inactive	inactive	inactive
CCCCCCCCCCCCCCCC(=O)OC(C)C	inactive	inactive	inactive	inactive	inactive		inactive	inactive	inactive	
N=C(N)N	inactive	inactive	inactive	inactive	inactive		inactive	inactive	inactive	
CCC1C(=O)OCC1Cc1cncn1C (configuration not stated)	inactive	inactive	inactive	inactive	inactive		inactive	inactive	inactive	
CC(=O)c1ccc(OCC(=O)N2CCCCC2)cc1	inactive	inactive	inactive	inactive	inactive		inactive	inactive	inactive	inactive
O=C(O)c1ccccc1Nc1cccc(C(F)(F)F)c1	inactive	inactive		inactive	inactive	inactive	inactive	inactive	inactive	inactive
O=C(Nc1ccc(C(=O)O)c(O)c1)c1ccccc1	inactive	inactive	inactive	inactive	inactive		inactive	inactive	inactive	inactive
CC(C(=O)O)c1ccc2c(c1)[nH]c1ccc(Cl)cc12 (configuration not stated)	inactive	inactive		inactive	inactive			inactive	inactive	inactive
